# Screening data deposited in PubChem by National Center for Advancing Translational Sciences (NCATS).
# KB-V1 cytotox: qHTS assay for MDR1-selective chemotherapeutics: Primary screen using the drug-selected MDR subline cells KB-V1. actives 3.4% (n = 400,000). KB-V1 MDR cells viability, CellTiter-Glo, 72 h. Potency, µM (top dose mostly 46.1 µM), usual class: cytotoxic; note: nearly all actives have a fitted effect of over 60% in size
#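 Cytotoxicity toward P-gp-expressing KB-V1 cells was determined as loss of CellTiter-Glo luminescence after 72 h at 37 degrees C. Compounds were tested in quantitative HTS format across a concentration range, with curves fitted to normalized data.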
# HT1080-NT tox: qHTS for induction of synthetic lethality in tumor cells producing 2HG: qHTS for the HT-1080-NT fibrosarcoma cell line; HT-1080-NT fibrosarcoma viability, CellTiter-Glo ATP luminescence, 48 h; Potency, µM (titrated, usually from 46.1 µM), without a hit: top-dose activity, negative = less viability, usual class: cytotoxic; actives 1.6% (n = 360,000);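 note: NT is the 2HG producing partner of a matched IDH1 knockdown line; 0% = DMSO-treated cells and -100% = media-only wells without cells; nearly all actives have a fitted effect of over 55% in size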
#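 A 48-hour cytotoxicity screen used HT-1080-NT cells plated 2 hours before compound delivery. ATP-based CellTiter-Glo luminescence measured viability, normalized to DMSO and no-cell controls.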
# HT1080 IDH1KD tx: qHTS for induction of synthetic lethality in tumor cells producing 2HG: qHTS for the HT-1080-IDH1KD cell line; Potency, µM (titrated, usually from 46.1 µM), inactives show at the top dose activity, negative = toxicity, hits mostly cytotoxic; actives 2% (n = 360,000); HT-1080 IDH1 knockdown viability, ATP luminescence, 48 h;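 note: 0% = DMSO wells and -100% = cell-free medium wells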
#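 Using the IDH1-knockdown HT-1080 line run in the same batch and compound series as the NT line, viability after 48 h at 37 °C was determined by CellTiter-Glo luminescence and expressed as % activity.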
# KB-3-1 cytotox: qHTS assay for MDR1-selective chemotherapeutics: Primary screen using the parental adenocarcinoma cell KB-3-1; KB-3-1 viability, CellTiter-Glo ATP luminescence, 72 h; Potency, µM (titrated, usually from 46.1 µM), usual class: cytotoxic; actives 1.4% (n = 400,000); note: nearly all actives have a fitted effect of over 60% in size
#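 Here the drug-naive KB-3-1 line serves as comparator for MDR sub-line selectivity; cells received compound titrations, 72 h at 37 °C, then CellTiter-Glo readout.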
# TDP1 cell noCPT: qHTS for Inhibitors of human tyrosyl-DNA phosphodiesterase 1 (TDP1): qHTS in cells in absence of CPT | DT40 Tdp1-/- hTDP1 cells, no CPT, ATP luminescence, 48 h | Potency, µM (series often up to 46.2 µM), for the others: top-dose activity change, negative = growth inhibition, hits mostly inhibitors | actives 15% (n = 420,000) | AID 686978, 2013; note: nearly all actives have a fitted effect of over 55% in size
#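 DT40 Tdp1-/-;hTDP1 cells, no CPT (DMSO vehicle only), 400 cells/well; compounds pin-transferred; ≥48 hr, 37 °C; CellTiter-Glo 30 min RT dark, luminescence read.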
# TDP1 cell CPT: qHTS for Inhibitors of human tyrosyl-DNA phosphodiesterase 1 (TDP1): qHTS in cells in presence of CPT | chicken DT40 Tdp1-/-;hTDP1 cells + 20 nM CPT, ATP luminescence, 48 h | Potency, µM (titrated, usually from 46.2 µM), for the others: top-dose activity change, negative = growth inhibition, hits mostly inhibitors | actives 12% (n = 420,000) | AID 686979, 2013; note: nearly all actives have a fitted effect of over 55% in size
#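 Cell growth measured by CellTiter-Glo luminescence after a minimum 48 h, 37 C compound exposure with 20 nM CPT in Tdp1-knockout DT40 cells stably expressing hTDP1, seeded 400/well; qHTS titration format.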
# Numbers without * were called inactive; i = inactive; ? = inconclusive; / = no result shown; ! = a repeat was not active. This is a sample that favours compounds with a hit; in the whole collection about 19% have one here. Calls come from the whole dose curve; as a rule, active = well fitted curve in the direction sought with a large enough effect; inconclusive = small, poorly fitted or top-dose-only effect, or another doubt; inactive = no such curve, though single readings can be large; an effect the other way counts as inactive or inconclusive. Unless noted, % is set by controls: 0 for no effect and ±100 for the full control effect; potency is the fitted concentration of half-maximal effect.
SMILES,KB-V1 cytotox,HT1080-NT tox,HT1080 IDH1KD tx,KB-3-1 cytotox,TDP1 cell noCPT,TDP1 cell CPT
COCCCNc1nnc(Cc2ccc(Cl)cc2)c(=O)[nH]1,i,0.92µM*,?,?,0.82µM*,0.41µM*
CN(C)c1cccc(CNC(=O)c2csc([C@@H]3O[C@H](CO)[C@@H](O)[C@H]3O)n2)c1,i,25%,0%,i,12µM*,13µM*
COc1ccc(N=C2S/C(=C\c3ccc(Cl)c([N+](=O)[O-])c3)C(=O)N2CCN(C)C)cc1,i,?,21µM*,i,16µM*,21µM*
Cc1noc(-c2ccccc2)c1NC(=O)Nc1ccc2nc([C@H]3C[C@H](O)[C@@H](CO)O3)[nH]c2c1,i,15%,11%,i,12%,0%
COc1cccc(NS(=O)(=O)c2ccc3[nH]cc(C(=O)NC4CCCCC4)c(=O)c3c2)c1,?,/,/,i,18µM*,18µM*
O=C(COC(=O)c1cccc(OC(F)F)c1)Nc1cc(S(=O)(=O)N2CCCC2)ccc1Cl,i,-2%,0%,i,?,?
CCc1nn(CC(=O)NCCc2ccc(OC)cc2OC)c(=O)c2cc3c(OC)cccc3n12,i,/,/,i,?,?
CCn1c(=O)c(C(=O)Nn2c(C)nc3ccccc3c2=O)c(O)c2ccccc21,?,-7%,-10%,i,?,16µM*
O=C(CN1CCN(CC(=O)Nc2ccccc2Cl)CC1)Nc1ccc2c(c1)OCCO2,i,0%,-2%,?,23µM*,?
CCN(Cc1ccccc1)S(=O)(=O)c1cc(C(=O)c2c(N)n(C)c(=O)n(C)c2=O)ccc1OC,i,-11%,-1%,i,29µM*,?
O=C1Nc2cc(C(=O)N3CCN(Cc4ccccc4)CC3)ccc2SC1N1CCOCC1 (stereo unspecified),i,-10%,-4%,i,?,23µM*
COc1ccc(C2CC(c3ccc4ccccc4c3OC(C)=O)=NN2C(C)=O)cc1 (stereo unspecified),i,?,?,?,9.2µM*,10µM*
O=C(NCc1cccnc1)c1cc(C2CCCN(C(=O)c3cccc(O)c3)C2)on1 (stereo unspecified),i,1%,24%,?,-14%,0%
CC1(C)CC(=O)C=C(/C=C/c2ccccc2)C1,i,0%,22%,i,-16%,23µM*
COc1ccc(-n2cc(-c3ccccc3)nc2SC)cc1,i,-1%,-12%,i,1%,?
Oc1c(CN2CCc3ccccc3C2)cc(Cl)c2cccnc12,?,?,?,?,5.8µM*,5.8µM*
CCC(C)n1c(SCc2ccccc2)nc2ccsc2c1=O (stereo unspecified),10µM*,-4%,1%,?,21µM*,?
C[C@@H]1CCCCO[C@H](CN(C)S(=O)(=O)c2cccs2)[C@@H](C)CN([C@H](C)CO)C(=O)c2cc(NC(=O)C3CCCCC3)ccc2O1,i,-1%,0%,i,26µM*,18µM*
Cn1cc(C(=O)[C@@H]2CCc3nc[nH]c3C2)c2ccccc21,/,/,/,/,-19%,-11%
COc1ccc(-c2cc(NC(C)=O)c3ncc(-c4ccccc4)n3c2)c(OC)c1,?,-27%,?,?,-83%,?
O=C(CSc1nc2ccsc2c(=O)n1Cc1ccc(F)cc1)NCc1ccc(Cl)cc1,i,/,/,i,-23%,?
CCN(CC)CCNC(=O)c1ccc(NC(C)=O)cc1,i,-1%,5%,i,-2%,4%
Cc1ccc(-n2c(C)cc(C(=O)CN3CCOCC3)c2C)cc1C,?,-2%,-1%,i,?,21µM*
CC(=O)C[C@H]1c2cc(C(F)(F)F)ccc2S(=O)(=O)N1c1ccccc1,8.2µM*!,0%,-1%,?,-24%,?
O=C(N/N=C/c1cccc(Br)c1)c1ccc(Br)cc1,i,-14%,-15%,i,-19%,-12%
SMILES,KB-V1 cytotox,HT1080-NT tox,HT1080 IDH1KD tx,KB-3-1 cytotox,TDP1 cell noCPT,TDP1 cell CPT
O=C(c1ccccc1)c1ccc(OCC(O)CNCc2ccc(F)cc2)cc1 (stereo unspecified),23µM*,?,21µM*,i,-25%,-2%
O=C(CSC1=NS(=O)(=O)c2cc(F)ccc2N1)Nc1ccccc1,?,-15%,-8%,i,-30%,16%
Cc1cc(Cl)ccc1NC(=O)CCCn1nc(C)c2c(C)n(-c3ccccc3)nc2c1=O,i,/,/,i,?,?
COc1cc2cc(C#N)c(SCC(=O)OC(C)C)nc2cc1OC,i,/,/,i,?,?
O=C(CNc1cccc(C(F)(F)F)c1)N/N=C/c1cn(-c2ccccc2)nc1-c1ccccc1,i,?,?,i,?,16µM*
CCN(CC)CCCNC(=O)Cc1csc2nc(-c3ccc(Cl)cc3)cn12,i,/,/,i,?,?
COc1ccc(NC(=O)c2cccs2)cc1C(=O)N1CCN(c2ccccc2)CC1,/,-4%,-30%,/,?,?
CCOc1ccc(N=c2cc(-c3ccc(OC)cc3)oc3ccccc23)cc1,?,-22%,?,i,26µM*,26µM*
COc1ccc(-n2cnnc2SCC(=O)Nc2cc(S(=O)(=O)N3CCCCC3)ccc2C)cc1,?,-3%,6%,i,-14%,?
COCCn1c(SCC(=O)c2c(-c3ccccc3)n(C)c3ccccc23)nnc1-c1ccncc1,?,-2%,-7%,i,?,?
COCCNC(=O)Cn1nc(-c2ccccc2F)ccc1=O,i,11%,12%,i,-5%,-16%
O=C(c1ccccc1)[C@@H]1[C@@H]2C(=O)N(c3ccc(F)cc3)C(=O)[C@@H]2C2CCCN21 (stereo partly specified),i,?,23µM*,?,?,?
O=C(CCCCn1c(=O)c2ccccc2n(Cc2cccc(F)c2)c1=O)NCc1ccc2c(c1)OCO2,?,/,/,?,23µM*,?
